Laboratory results published in the supplement of paper PMC4840960.

What follows are compounds tested on E18 rat cortical neuron-glia co-culture (assay: myelination (MBP fiber length per Olig2+ nucleus), % of 1 µM DAPT response (DMSO = 0) (% of DAPT); higher = more myelination, active = 50 or more). Conditions: 1 µM; treatment time: 8 days (DIV5-DIV13).
How it was run: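 Rat cortical co-cultures from E18 tissue were dissociated with papain and plated at 20,000 cells/well on 96-well plates coated with poly-d-lysine/laminin. From DIV5 to DIV13, library compounds were added at 1 or 5 µM in myelination medium. After fixation in 4 % paraformaldehyde, cultures were immunostained for MBP and Olig2 and counterstained with DAPI, and four 10X fields were analysed in each of duplicate wells. The myelination value is the length of continuous straight MBP fibers per Olig2+ nucleus, normalised so that 0.1 % DMSO is 0 and a 1 µM positive control is 100.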

myelination, inactive:
COc1cc(-c2ccc(=O)[nH]n2)ccc1OC(F)F [Zardaverine] -34.6
CN1CCN(C2=Nc3ccccc3Oc3ccc(Cl)cc32)CC1 [Loxapine] -14.9
COc1ccc(CC2c3cc(OC)c(OC)cc3CC[N+]2(C)CCC(=O)OCCCCCOC(=O)CC[N+]2(C)CCc3cc(OC)c(OC)cc3C2Cc2ccc(OC)c(OC)c2)cc1OC (stereo not given) [Atracurium] -11.6
C/C(=C\C(=O)OCCCCCCCCC(=O)O)C[C@@H]1OC[C@H](C[C@@H]2O[C@H]2[C@@H](C)[C@H](C)O)[C@@H](O)[C@H]1O [Mupirocin] -12.7
OCc1cc(C(O)CNCCCCCCOCCCCc2ccccc2)ccc1O (stereo not given) [Salmeterol] -29.9
CO[C@H]1/C=C/O[C@@]2(C)Oc3c(C)c(O)c4c(O)c(c(/C=N/N5CCN(C)CC5)c(O)c4c3C2=O)NC(=O)/C(C)=C\C=C\[C@H](C)[C@H](O)[C@@H](C)[C@@H](O)[C@@H](C)[C@H](OC(C)=O)[C@@H]1C [Rifampicin] 12.6
C[C@]12C=CC(=O)C=C1CC[C@@H]1[C@@H]2C(=O)C[C@@]2(C)[C@H]1CC[C@]2(O)C(=O)CO [Prednisone] -13.2

Same assay, conditions: 5 µM; treatment time: 8 days (DIV5-DIV13)

myelination, inactive:
CO[C@H]1/C=C/O[C@@]2(C)Oc3c(C)c(O)c4c(O)c(c5c(nc6cc(C)ccn65)c4c3C2=O)NC(=O)/C(C)=C\C=C\[C@H](C)[C@H](O)[C@@H](C)[C@@H](O)[C@@H](C)[C@H](OC(C)=O)[C@@H]1C [Rifaximin] -12
CN(C)CCCN1c2ccccc2CCc2ccccc21 [Imipramine] -6.74
CCCCNC(=O)NS(=O)(=O)c1ccc(C)cc1 [Tolbutamide] -4.03
CCCCN1CCCCC1C(=O)Nc1c(C)cccc1C (stereo not given) [Bupivacaine] -16.6
COc1cc(N)c(Cl)cc1C(=O)NC1CCN(CCCOc2ccc(F)cc2)CC1OC (stereo not given) [Cisapride] -10.2
CC(C)C(=O)Nc1ccc([N+](=O)[O-])c(C(F)(F)F)c1 [Flutamide] 5.48
CCOC(=O)C1=C(C)NC(C)=C(C(=O)OC)C1c1cccc(Cl)c1Cl (stereo not given) [Felodipine] 8.21
O=[N+]([O-])c1cccc2cn[nH]c12 [7-Nitroindazole] -5.65
CCCCC(=O)N(Cc1ccc(-c2ccccc2-c2nnn[nH]2)cc1)[C@H](C(=O)O)C(C)C [Valsartan] -17.4
CN1CC(=O)N2[C@H](c3ccc4c(c3)OCO4)c3[nH]c4ccccc4c3C[C@@H]2C1=O [Tadalafil] -34.9
Nc1nc2c(ncn2COCCO)c(=O)[nH]1 [Acyclovir] 29.3
CC(COc1ccccc1)N(CCCl)Cc1ccccc1 (stereo not given) [Phenoxybenzamine] 0.385
CO[C@@]1(NC(=O)Cc2cccs2)C(=O)N2C(C(=O)O)=C(COC(N)=O)CS[C@@H]21 [Cefoxitin] -13.8
COc1cc(/C=C/c2ccc(O)cc2)cc(OC)c1 [Pterostilbene] -12.2
CCN(CC)C(=O)C1(c2ccccc2)CC1CN (stereo not given) [Milnacipran] -7.54
COCCCOc1ccnc(C[S+]([O-])c2nc3ccccc3[nH]2)c1C (stereo not given) [Rabeprazole] 10.6
Nc1ccn([C@H]2CC[C@@H](CO)O2)c(=O)n1 [Zalcitabine] -7.3
COc1ccc2cc([C@H](C)C(=O)O)ccc2c1 [Naproxen] -4.96
CC(C)[C@H](N)C(=O)OCCOCn1cnc2c(=O)nc(N)[nH]c21 [Valaciclovir] -19
CC(=O)O[C@]1(C(C)=O)CC[C@H]2[C@@H]3C=C(C)C4=CC(=O)CC[C@]4(C)[C@H]3CC[C@@]21C [Megestrol acetate] -31.3
NC(N)=Nc1nc(CSCC/C(N)=N/S(N)(=O)=O)cs1 [Famotidine] -21.2
COc1cc(C)c(/C=C/C(C)=C/C=C/C(C)=C/C(=O)O)c(C)c1C [Acitretin] 12
CCOC(=O)OC(C)OC1=C(C(=O)Nc2ccccn2)N(C)S(=O)(=O)c2ccccc21 (stereo not given) [Ampiroxicam] -4.42
